# Results from PubChem BioAssay (Tox21).
# Inconclusive results are not listed. A number with no mark means an inactive call. Calls come from the whole dose curve; as a rule, active = well fitted cell-killing curve with a large enough effect in the repeat runs; inconclusive = weak or mixed curves, or effect the other way; inactive = flat fitted curve, though single readings scatter.
# Experiment: qHTS assay to identify small molecule antagonists of the androgen receptor (AR) signaling pathway using the MDA cell line in the presence of 0.5 nM R1881 - cell viability counter screen (AID 1259242); note: nearly all actives have a fitted effect of over 45% in size
# Settings: MDA-kb2 viability, CellTiter-Fluor protease fluorescence, 16 h; series mostly up to 92.4 µM; viability change, negative = cytotoxic: at the top concentration
# Method in brief: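 Counter screen for cytotoxicity run in the same wells as the AR antagonist reporter screen: MDA-kb2 cells were treated 16 hr with test compounds and 0.5 nM R1881, then live-cell protease activity was measured by fluorescence.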
# % is set by controls: 0 for no effect and ±100 for the full control effect.
row,SMILES,"viability change, negative = cytotoxic"
1,CC(C)C(=O)OCCOc1ccccc1,3.11%
2,CC(C)(C)C1(CCc2ccc(Cl)cc2)CO1 (stereo not drawn),6.47%
3,OCC(CO)n1cnc(-c2ccc(F)cc2)c1-c1ccnc(Oc2ccccc2)n1,-2.1%
4,COc1cc(S(=O)(=O)Nc2ccccc2)c(OC)cc1N,-2.95%
5,CC(=O)OCCC1CCCCC1,2.9%
6,CC(=O)NNC(C)=O,0.233%
7,CC(C)c1ccc(C#N)cc1,-0.731%
8,CC[C@H]1OC(=O)[C@H](C)[C@@H](O[C@H]2C[C@@](C)(OC)[C@@H](O)[C@H](C)O2)[C@H](C)[C@@H](O[C@@H]2O[C@H](C)C[C@H](N(C)C)[C@H]2O)[C@](C)(O)C[C@@H](C)CN(C)[C@H](C)[C@@H](O)[C@]1(C)O,-5.25% [at 42.5 µM]
9,CCN(CC)CC(=O)Nc1c(C)cccc1C(=O)OC,-3.33% [at 42.5 µM]
10,C/C(C=O)=C\c1ccccc1,1.9%
11,CC(CO)(CO)C(=O)O,-1.78%
12,O=P(O)(O)Oc1ccccc1,1.67%
13,CCOCCC(=O)OCC,0.325%
14,ClC1=C(Cl)C1(Cl)Cl,6.73%
15,O=C(c1ccccc1)C1CCC1,2.69%
16,O=C(O)c1cccc(C[C@@H]2COc3ccc(OCc4nc5cc(F)ccc5s4)cc3[C@@H]2O)c1,1.04%
17,CCSC(=O)N(CC)CC,1.97%
18,COC(OC)OC,0.583%
19,O=C(NS(=O)(=O)/C=C/c1ccccc1)c1ccc(F)cc1Cl,2.3%
20,O=C(O)c1cccc(Oc2ccccc2)c1,0.105%
21,COC(=O)c1sccc1S(N)(=O)=O,1.25%
22,CCOC(=O)C(C)O (stereo not drawn),2.67%
23,COC(=O)Nc1nc2ccc(C(=O)C3CC3)cc2[nH]1,-11.1% [at 42.5 µM]
